Test results published in PubChem BioAssay AID1159580 (chemical genetic matrix, 2015).
Among all 5,500 compounds or so, about 2,000 (36%) were called active. About 18% were inconclusive and are not listed. Rule as the data show it: active = normalized growth mostly below about 0.91 (no sharp cut-off); inconclusive = no clear call, values can overlap the other calls; inactive = mostly above about 0.92. This is one part of the list.

Assay: chemical genetic growth profiling, strain panel (AID 1159580);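 also: tested at 20 µM; growth read once vehicle control cultures reached saturation at 30 °C; 1 = growth at the plate median or of vehicle wells; lower values mean less growth of the strain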
Conditions: growth OD

Measured: normalized growth

FC(F)(F)c1cc(-c2noc(C3CCc4ccccc4O3)n2)cc(C(F)(F)F)c1 (centres undefined)
inactive: S. cerevisiae deletion strains, locus YAL013W, strain DEP1, active compounds read low 0.999 | S. cerevisiae deletion strains, locus YBR229C, strain ROT2, active compounds read low 1.02 | S. cerevisiae deletion strains, locus YCL061C, strain MRC1, active compounds read low 0.988 | S. cerevisiae deletion strains, locus YDL101C, strain DUN1, active compounds read low 0.995 | S. cerevisiae deletion strains, locus YDL134C, strain PPH21, active compounds read low 1.03 | S. cerevisiae deletion strains, locus YDR150W, strain NUM1, active compounds read low 0.942 | S. cerevisiae deletion strains, locus YEL061C, strain CIN8, active compounds read low 1.01 | S. cerevisiae deletion strains, locus YGR078C, strain PAC10, active compounds read low 0.988 | S. cerevisiae deletion strains, locus YGR229C, strain SMI1, active compounds read low 1 | S. cerevisiae deletion strains, locus YHR030C, strain SLT2, active compounds read low 1.05 | S. cerevisiae deletion strains, locus YHR087W, strain rtc3, active compounds read low 0.994 | S. cerevisiae deletion strains, locus YJR043C, strain POL32, active compounds read low 0.998 | S. cerevisiae deletion strains, locus YJR075W, strain HOC1, active compounds read low 0.97 | S. cerevisiae deletion strains, locus YKL190W, strain CNB1, active compounds read low 1.02 | S. cerevisiae deletion strains, locus YLR039C, strain RIC1, active compounds read low 1.04 | S. cerevisiae deletion strains, locus YLR058C, strain SHM2 (second series), active compounds read low 0.995 | S. cerevisiae deletion strains, locus YLR085C, strain ARP6, active compounds read low 0.98 | S. cerevisiae deletion strains, locus YLR262C, strain YPT6, active compounds read low 1.04 | S. cerevisiae deletion strains, locus YML094W, strain GIM5, active compounds read low 0.982 | S. cerevisiae deletion strains, locus YMR219W, strain ESC1, active compounds read low 1 | S. cerevisiae deletion strains, locus YMR263W, strain SAP30, active compounds read low 0.993 | S. cerevisiae deletion strains, locus YNL153C, strain GIM3, active compounds read low 0.998 | S. cerevisiae deletion strains, locus YNL298W, strain CLA4 (second series), active compounds read low 1.01 | S. cerevisiae deletion strains, locus YNL322C, strain KRE1, active compounds read low 0.985 | S. cerevisiae deletion strains, locus YNR030W, strain Alg12, active compounds read low 0.996 | S. cerevisiae deletion strains, locus YPL055C, strain LGE1, active compounds read low 0.96 | S. cerevisiae deletion strains, locus YPL241C, strain CIN2, active compounds read low 0.985 | S. cerevisiae deletion strains, locus YPR135W, strain CTF4, active compounds read low 1.11 | S. cerevisiae strains, strain wild type, active compounds read low 1
